Data as given in the supplement of paper PMC10849652.
About 7,900 targets were measured; listed, in parts, are those with a hit and a random draw of the rest. About 0.6% of all pairs of compound and target were hits.

Tests used:
Assay in all cases: log2 fold change, soluble protein after heating vs DMSO (PISA); higher = thermal stabilisation; K562 cells, 10 uM, 30 min; active = over 0.2 and 3.5 SD of the protein, either way, in both replicates (recomputed)
saracatinib = compound: CN1CCN(CCOc2cc(OC3CCOCC3)c3c(Nc4c(Cl)ccc5c4OCO5)ncnc3c2)CC1 [saracatinib]
Summary of the method: (§1)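 K562 cells at 2×10^6 cells/mL were exposed to 10 μM compound for 30 min, then aliquots were heated for 3 min across 48°C-58°C, pooled, and extracted in PBS containing 0.5% NP-40 at 4°C. The supernatant after 21,000xg for 90 min was taken as soluble protein and measured by TMTpro 16plex LC-MS/MS with channel sums equalised. Thermal stability is reported relative to control samples, with values from duplicates. Fold changes are given on a log2 scale.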

sotrastaurin = compound: CN1CCN(c2nc(C3=C(c4c[nH]c5ccccc45)C(=O)NC3=O)c3ccccc3n2)CC1 [sotrastaurin]
Summary of the method: as §1

alvocidib = compound: CN1CC[C@H](c2c(O)cc(O)c3c(=O)cc(-c4ccccc4Cl)oc23)[C@H](O)C1 [alvocidib]
Summary of the method: as §1

Tubastatin A = compound: CN1CCc2c(c3ccccc3n2Cc2ccc(C(=O)NO)cc2)C1 [Tubastatin A]
Summary of the method: as §1

[1] = compound: CNC(=O)C1=CC=CC=C1NC2=NC(=NC=C2Cl)NC3=C(C=C(C=C3)N4CCOCC4)OC
Summary of the method: as §1

defactinib = compound: CNC(=O)c1ccc(Nc2ncc(C(F)(F)F)c(NCc3nccnc3N(C)S(C)(=O)=O)n2)cc1 [defactinib]
Summary of the method: as §1

rucaparib = compound: CNCc1ccc(-c2[nH]c3cc(F)cc4c3c2CCNC4=O)cc1 [rucaparib]
Summary of the method: as §1

[2] = compound: CNc1nc(-c2ccc3c(N)n[nH]c3c2)cc(N2C[C@@H](C(=O)NC3CCCCC3)CC[C@H]2C)n1
Summary of the method: as §1

encorafenib = compound: COC(=O)N[C@@H](C)CNc1nccc(-c2cn(C(C)C)nc2-c2cc(Cl)cc(NS(C)(=O)=O)c2F)n1 [encorafenib]
Summary of the method: as §1

[3] = compound: COC(=O)[C@H](CCSC)NC(=O)C1=C(C=C(C=C1)NC[C@H](CS)N)C2=CC=CC=C2
Summary of the method: as §1

[4] = compound: COC1=CC=C(C=C1)CN2C=CC3=C2C=C(C=C3)C(=O)NO
Summary of the method: as §1

filanesib = compound: CON(C)C(=O)N1N=C(c2cc(F)ccc2F)S[C@@]1(CCCN)c1ccccc1 [filanesib]
Summary of the method: as §1

zotarolimus = compound: CO[C@H]1C[C@@H]2CC[C@@H](C)[C@@](O)(O2)C(=O)C(=O)N2CCCC[C@H]2C(=O)O[C@H]([C@H](C)C[C@@H]2CC[C@H](n3cnnn3)[C@H](OC)C2)CC(=O)[C@H](C)/C=C(\C)[C@@H](O)[C@@H](OC)C(=O)[C@H](C)C[C@H](C)/C=C/C=C/C=C/1C [zotarolimus]
Summary of the method: as §1

idasanutlin = compound: COc1cc(C(=O)O)ccc1NC(=O)[C@@H]1N[C@@H](CC(C)(C)C)[C@](C#N)(c2ccc(Cl)cc2F)[C@H]1c1cccc(Cl)c1F [idasanutlin]
Summary of the method: as §1

alisertib = compound: COc1cc(Nc2ncc3c(n2)-c2ccc(Cl)cc2C(c2c(F)cccc2OC)=NC3)ccc1C(=O)O [alisertib]
Summary of the method: as §1

[5] = compound: COc1cc2nc(-c3cc(F)ccc3O)nc(N[C@@H]3CNC[C@H]3C(C)(C)O)c2cc1OC
Summary of the method: as §1

gefitinib = compound: COc1cc2ncnc(Nc3ccc(F)c(Cl)c3)c2cc1OCCCN1CCOCC1 [gefitinib]
Summary of the method: as §1

[6] = compound: COc1cccc2cc(-c3nc([C@H]4CC[C@H](C(=O)O)CC4)n4ncnc(N)c34)[nH]c12
Summary of the method: as §1

lapatinib = compound: CS(=O)(=O)CCNCc1ccc(-c2ccc3ncnc(Nc4ccc(OCc5cccc(F)c5)c(Cl)c4)c3c2)o1 [lapatinib]
Summary of the method: as §1

pictilisib = compound: CS(=O)(=O)N1CCN(Cc2cc3nc(-c4cccc5[nH]ncc45)nc(N4CCOCC4)c3s2)CC1 [pictilisib]
Summary of the method: as §1

Measured: log2 fold change

ATP13A3 (UniProt Q9H7F0)
inactive: saracatinib -0.029 | sotrastaurin 0.048 | alvocidib -0.159 | Tubastatin A 0.002 | [1] -0.005 | defactinib -0.014 | rucaparib 0.091 | [2] 0.013 | encorafenib 0.037 | [3] 0.037 | [4] -0.034 | filanesib 0.054 | zotarolimus -0.158 | idasanutlin -0.027 | alisertib -0.098 | [5] -0.078 | gefitinib -0.02 | [6] -0.038 | lapatinib 0.005 | pictilisib 0.104

ACO2 (UniProt Q99798)
Sequence of UniProt Q99798 (Q99798 whole entry, looked up): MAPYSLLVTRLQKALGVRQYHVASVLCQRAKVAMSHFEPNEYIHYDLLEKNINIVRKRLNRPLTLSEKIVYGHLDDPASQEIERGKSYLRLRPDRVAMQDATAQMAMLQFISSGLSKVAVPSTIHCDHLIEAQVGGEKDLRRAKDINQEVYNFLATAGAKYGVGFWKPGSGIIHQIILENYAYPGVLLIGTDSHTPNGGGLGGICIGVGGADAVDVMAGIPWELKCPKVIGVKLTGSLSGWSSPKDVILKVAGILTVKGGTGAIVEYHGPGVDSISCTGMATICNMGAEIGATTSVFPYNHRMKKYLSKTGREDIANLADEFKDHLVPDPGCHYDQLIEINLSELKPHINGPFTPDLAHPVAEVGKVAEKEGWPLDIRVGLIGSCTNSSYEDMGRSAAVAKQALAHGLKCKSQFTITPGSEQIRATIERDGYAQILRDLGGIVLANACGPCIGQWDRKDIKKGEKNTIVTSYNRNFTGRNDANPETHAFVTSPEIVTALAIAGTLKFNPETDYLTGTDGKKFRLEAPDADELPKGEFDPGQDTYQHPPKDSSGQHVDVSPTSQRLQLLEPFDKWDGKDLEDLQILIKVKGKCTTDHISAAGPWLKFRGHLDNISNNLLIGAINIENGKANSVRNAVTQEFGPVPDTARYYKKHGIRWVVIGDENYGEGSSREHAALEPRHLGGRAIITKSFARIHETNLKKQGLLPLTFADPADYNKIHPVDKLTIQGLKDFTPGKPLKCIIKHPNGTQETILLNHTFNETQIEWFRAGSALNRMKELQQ
inactive: saracatinib 0.005 | sotrastaurin -0.017 | alvocidib -0.107 | Tubastatin A -0.021 | [1] 0.016 | defactinib -0.083 | rucaparib -0.034 | [2] 0.021 | encorafenib 0.027 | [3] -0.037 | [4] -0.101 | filanesib -0.081 | zotarolimus 0.015 | idasanutlin -0.086 | alisertib -0.016 | [5] 0.036 | gefitinib 0.008 | [6] 0.071 | lapatinib -0.018 | pictilisib 0.041

ADK (UniProt P55263)
Sequence of UniProt P55263 (P55263 whole entry, looked up): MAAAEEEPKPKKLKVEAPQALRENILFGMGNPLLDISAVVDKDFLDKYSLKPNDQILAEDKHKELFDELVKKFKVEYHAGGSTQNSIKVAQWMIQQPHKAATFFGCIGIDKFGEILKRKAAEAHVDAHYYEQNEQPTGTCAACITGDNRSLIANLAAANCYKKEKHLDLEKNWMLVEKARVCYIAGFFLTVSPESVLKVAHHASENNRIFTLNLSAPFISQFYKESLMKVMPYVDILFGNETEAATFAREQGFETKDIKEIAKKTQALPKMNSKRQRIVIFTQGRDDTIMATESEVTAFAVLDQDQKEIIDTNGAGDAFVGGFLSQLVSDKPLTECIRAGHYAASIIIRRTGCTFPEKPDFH
inactive: saracatinib 0.158 | sotrastaurin 0.26 | alvocidib 0.305 | Tubastatin A -0.007 | [1] 0.119 | defactinib 0.055 | rucaparib -0.021 | [2] -0.017 | encorafenib -0.044 | [3] 0.002 | [4] -0.009 | filanesib -0.013 | zotarolimus -0.014 | idasanutlin -0.083 | alisertib -0.037 | [5] 0.015 | gefitinib 0.199 | [6] 0.007 | lapatinib 0.21 | pictilisib 0.167

BAP1 (UniProt Q92560)
Sequence of UniProt Q92560 (Q92560 whole entry, looked up): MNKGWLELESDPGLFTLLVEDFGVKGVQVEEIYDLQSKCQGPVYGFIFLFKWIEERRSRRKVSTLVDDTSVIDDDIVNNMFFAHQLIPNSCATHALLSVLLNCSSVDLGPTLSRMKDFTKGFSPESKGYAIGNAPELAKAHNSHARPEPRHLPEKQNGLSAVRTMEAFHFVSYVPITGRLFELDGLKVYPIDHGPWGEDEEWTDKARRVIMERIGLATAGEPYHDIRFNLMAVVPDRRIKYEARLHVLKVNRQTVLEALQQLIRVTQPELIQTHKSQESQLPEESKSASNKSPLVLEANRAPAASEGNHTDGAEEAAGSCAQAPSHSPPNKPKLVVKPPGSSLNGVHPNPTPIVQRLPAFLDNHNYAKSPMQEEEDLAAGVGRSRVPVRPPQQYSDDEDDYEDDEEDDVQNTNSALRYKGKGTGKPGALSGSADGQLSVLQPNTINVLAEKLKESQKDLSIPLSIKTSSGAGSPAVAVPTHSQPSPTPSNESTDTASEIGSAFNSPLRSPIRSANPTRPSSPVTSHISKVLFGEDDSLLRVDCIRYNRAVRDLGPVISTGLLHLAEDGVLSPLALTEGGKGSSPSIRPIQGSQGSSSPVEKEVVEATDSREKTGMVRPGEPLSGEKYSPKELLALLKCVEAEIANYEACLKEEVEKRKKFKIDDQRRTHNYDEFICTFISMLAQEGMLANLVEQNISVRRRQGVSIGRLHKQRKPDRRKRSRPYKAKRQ
inactive: saracatinib -0.091 | sotrastaurin 0.089 | alvocidib 0.053 | Tubastatin A 0.042 | [1] -0.1 | defactinib 0.09 | rucaparib 0.037 | [2] 0.061 | encorafenib 0.014 | [3] -0.017 | [4] 0.032 | filanesib 0.111 | zotarolimus 0.046 | idasanutlin 0.164 | alisertib -0.112 | [5] -0.006 | gefitinib -0.055 | [6] -0.024 | lapatinib 0.119 | pictilisib 0.062

ATP1A1 (UniProt P05023)
inactive: saracatinib 0.046 | sotrastaurin 0.039 | alvocidib -0.034 | Tubastatin A -0.026 | [1] -0.026 | defactinib -0.024 | rucaparib -0.009 | [2] 0.011 | encorafenib -0.001 | [3] 0.014 | [4] 0.09 | filanesib 0.013 | zotarolimus 0.002 | idasanutlin 0.004 | alisertib -0.092 | [5] 0.032 | gefitinib 0.03 | [6] 0.054 | lapatinib -0.019 | pictilisib -0.023

ACTR1B (UniProt P42025)
Sequence of UniProt P42025 (P42025 whole entry, looked up): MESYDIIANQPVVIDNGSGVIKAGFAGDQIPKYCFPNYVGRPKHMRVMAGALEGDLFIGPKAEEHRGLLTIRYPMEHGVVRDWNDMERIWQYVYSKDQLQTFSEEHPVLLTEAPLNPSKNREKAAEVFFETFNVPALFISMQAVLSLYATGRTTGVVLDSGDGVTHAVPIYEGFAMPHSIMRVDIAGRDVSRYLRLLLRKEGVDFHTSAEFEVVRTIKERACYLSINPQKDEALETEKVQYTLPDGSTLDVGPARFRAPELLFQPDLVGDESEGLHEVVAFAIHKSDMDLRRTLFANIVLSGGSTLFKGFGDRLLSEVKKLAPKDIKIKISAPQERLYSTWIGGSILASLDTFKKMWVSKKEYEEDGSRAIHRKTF
inactive: saracatinib 0.012 | sotrastaurin -0.025 | alvocidib -0.058 | Tubastatin A -0.004 | [1] 0 | defactinib -0.005 | rucaparib -0.037 | [2] -0.012 | encorafenib -0.048 | [3] -0.075 | [4] 0.084 | filanesib 0.044 | zotarolimus -0.026 | idasanutlin -0.136 | alisertib -0.163 | [5] 0.008 | gefitinib 0.04 | [6] 0.073 | lapatinib -0.104 | pictilisib 0.127

APOH (UniProt P02749)
Sequence of UniProt P02749 (P02749 whole entry, looked up): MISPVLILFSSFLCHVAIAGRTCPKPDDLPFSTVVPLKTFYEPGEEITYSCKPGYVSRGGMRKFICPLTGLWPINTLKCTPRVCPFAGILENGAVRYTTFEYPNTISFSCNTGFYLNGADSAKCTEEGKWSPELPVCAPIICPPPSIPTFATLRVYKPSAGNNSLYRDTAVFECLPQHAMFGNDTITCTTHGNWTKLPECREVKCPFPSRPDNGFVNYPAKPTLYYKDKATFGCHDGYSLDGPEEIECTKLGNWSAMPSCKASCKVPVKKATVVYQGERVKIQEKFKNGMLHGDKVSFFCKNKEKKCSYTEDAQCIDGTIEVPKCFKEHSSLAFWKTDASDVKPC
inactive: saracatinib 0.097 | sotrastaurin 0.317 | alvocidib 0.371 | Tubastatin A -0.128 | [1] -0.032 | defactinib -0.042 | rucaparib -0.13 | [2] -0.391 | encorafenib 0.041 | [3] -0.021 | [4] 0.03 | filanesib -0.156 | zotarolimus -0.696 | alisertib 0.151 | [5] -0.059 | gefitinib -0.307 | [6] 0.529 | lapatinib -0.197 | pictilisib -0.537
active: idasanutlin 1.05

AKT1 (UniProt P31749)
Sequence of UniProt P31749 (P31749 whole entry, looked up): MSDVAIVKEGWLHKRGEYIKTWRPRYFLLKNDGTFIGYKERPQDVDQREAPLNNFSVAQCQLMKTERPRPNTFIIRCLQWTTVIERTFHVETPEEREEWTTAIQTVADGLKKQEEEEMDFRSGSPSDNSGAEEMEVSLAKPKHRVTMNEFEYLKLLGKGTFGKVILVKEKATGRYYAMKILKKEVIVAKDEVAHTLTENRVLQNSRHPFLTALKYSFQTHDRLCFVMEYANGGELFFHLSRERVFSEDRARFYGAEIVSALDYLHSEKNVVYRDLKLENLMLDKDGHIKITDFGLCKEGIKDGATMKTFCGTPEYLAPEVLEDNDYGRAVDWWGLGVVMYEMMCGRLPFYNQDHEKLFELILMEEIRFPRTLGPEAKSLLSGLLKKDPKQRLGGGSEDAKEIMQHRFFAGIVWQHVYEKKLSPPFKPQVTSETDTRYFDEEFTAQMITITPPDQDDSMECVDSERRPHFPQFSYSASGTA
inactive: saracatinib -0.163 | sotrastaurin -0.25 | alvocidib -0.043 | Tubastatin A 0.111 | [1] 0.317 | defactinib -0.062 | rucaparib 0.038 | [2] -0.24 | encorafenib -0.003 | [3] -0.025 | [4] -0.001 | filanesib 0.001 | zotarolimus 0.059 | idasanutlin -0.134 | alisertib -0.07 | [5] 0.1 | gefitinib 0.025 | [6] -0.224 | lapatinib 0.135 | pictilisib 0.216

ALDH1B1 (UniProt P30837)
Sequence of UniProt P30837 (P30837 whole entry, looked up): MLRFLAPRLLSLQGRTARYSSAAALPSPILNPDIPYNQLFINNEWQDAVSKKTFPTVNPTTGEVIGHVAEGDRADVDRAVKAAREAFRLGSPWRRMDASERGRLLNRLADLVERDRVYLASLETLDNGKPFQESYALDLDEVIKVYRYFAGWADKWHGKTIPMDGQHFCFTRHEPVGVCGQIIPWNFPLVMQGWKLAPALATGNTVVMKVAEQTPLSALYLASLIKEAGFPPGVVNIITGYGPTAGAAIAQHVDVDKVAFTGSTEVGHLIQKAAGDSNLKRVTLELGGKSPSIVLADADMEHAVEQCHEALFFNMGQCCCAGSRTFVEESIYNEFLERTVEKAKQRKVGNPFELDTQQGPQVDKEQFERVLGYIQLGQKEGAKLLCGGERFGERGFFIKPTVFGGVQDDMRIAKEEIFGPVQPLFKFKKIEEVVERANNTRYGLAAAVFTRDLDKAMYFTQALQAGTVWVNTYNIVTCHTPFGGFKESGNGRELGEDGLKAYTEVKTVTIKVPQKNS
inactive: saracatinib -0.015 | sotrastaurin 0.001 | alvocidib -0.093 | Tubastatin A 0.014 | [1] 0.002 | defactinib -0.055 | rucaparib -0.015 | [2] 0.062 | encorafenib 0.013 | [3] -0.042 | [4] 0.051 | filanesib -0.1 | zotarolimus 0.029 | idasanutlin -0.122 | alisertib -0.045 | [5] -0.009 | gefitinib 0.091 | [6] 0.075 | lapatinib -0.003 | pictilisib 0.062

ADPRHL2 (UniProt Q9NX46)
active: [5] 0.245
inactive: saracatinib 0.039 | sotrastaurin -0.001 | alvocidib -0.003 | Tubastatin A 0.031 | [1] 0.049 | defactinib 0.015 | rucaparib -0.085 | [2] -0.026 | encorafenib -0.009 | [3] -0.116 | [4] 0.111 | filanesib -0.08 | zotarolimus 0.022 | idasanutlin -0.06 | alisertib 0.009 | gefitinib -0.028 | [6] 0.012 | lapatinib 0.03 | pictilisib 0.078

APPL1 (UniProt Q9UKG1)
Sequence of UniProt Q9UKG1 (Q9UKG1 whole entry, looked up): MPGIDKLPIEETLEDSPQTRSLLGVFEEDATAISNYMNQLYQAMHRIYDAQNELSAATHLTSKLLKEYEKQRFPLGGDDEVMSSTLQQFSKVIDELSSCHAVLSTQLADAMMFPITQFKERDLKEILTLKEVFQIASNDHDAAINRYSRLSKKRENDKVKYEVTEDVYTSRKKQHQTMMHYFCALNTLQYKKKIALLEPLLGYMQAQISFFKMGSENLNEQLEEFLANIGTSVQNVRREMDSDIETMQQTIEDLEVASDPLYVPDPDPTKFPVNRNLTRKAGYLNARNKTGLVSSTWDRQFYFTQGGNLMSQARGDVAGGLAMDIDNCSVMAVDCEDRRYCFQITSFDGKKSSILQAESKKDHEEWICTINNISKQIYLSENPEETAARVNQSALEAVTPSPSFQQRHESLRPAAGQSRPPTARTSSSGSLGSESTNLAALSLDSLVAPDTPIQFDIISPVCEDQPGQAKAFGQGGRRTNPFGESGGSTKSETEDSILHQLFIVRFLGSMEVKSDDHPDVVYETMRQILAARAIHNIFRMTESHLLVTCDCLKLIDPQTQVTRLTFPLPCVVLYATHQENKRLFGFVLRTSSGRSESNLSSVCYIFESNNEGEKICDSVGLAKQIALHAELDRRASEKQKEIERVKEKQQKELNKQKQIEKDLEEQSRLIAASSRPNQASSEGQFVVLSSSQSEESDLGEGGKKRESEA
inactive: saracatinib 0.029 | sotrastaurin -0.004 | alvocidib -0.179 | Tubastatin A 0.002 | [1] 0.027 | defactinib 0.037 | rucaparib -0.095 | [2] -0.03 | encorafenib 0.03 | [3] -0.029 | [4] -0.024 | filanesib 0.069 | zotarolimus 0.018 | idasanutlin -0.076 | alisertib -0.001 | [5] 0.079 | gefitinib -0.106 | [6] -0.023 | lapatinib -0.025 | pictilisib 0.033

ATP11A (UniProt P98196)
inactive: saracatinib 0.082 | sotrastaurin 0.094 | alvocidib 0.059 | Tubastatin A 0.007 | [1] -0.002 | defactinib -0.093 | rucaparib 0.192 | [2] 0.044 | encorafenib 0.008 | [3] 0.017 | [4] -0.027 | filanesib 0.036 | zotarolimus 0.011 | idasanutlin 0.004 | alisertib 0.23 | [5] 0.026 | gefitinib 0.057 | [6] 0.015 | lapatinib -0.033 | pictilisib 0.007

ABHD17A isoform 2 (UniProt Q96GS6)
Sequence of UniProt Q96GS6 (Q96GS6 whole entry, looked up): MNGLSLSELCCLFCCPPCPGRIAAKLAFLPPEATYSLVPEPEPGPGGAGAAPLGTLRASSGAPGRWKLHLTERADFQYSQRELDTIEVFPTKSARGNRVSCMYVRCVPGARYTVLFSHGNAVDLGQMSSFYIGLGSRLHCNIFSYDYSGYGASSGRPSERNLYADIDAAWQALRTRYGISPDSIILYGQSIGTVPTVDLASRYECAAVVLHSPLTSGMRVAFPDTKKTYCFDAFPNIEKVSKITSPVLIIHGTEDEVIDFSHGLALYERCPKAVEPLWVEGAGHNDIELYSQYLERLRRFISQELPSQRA
inactive: saracatinib 0.002 | sotrastaurin 0.01 | alvocidib 0.04 | Tubastatin A 0.065 | defactinib -0.008 | rucaparib 0.017 | [2] -0.052 | encorafenib 0.104 | [3] 0.059 | [4] -0.194 | filanesib 0.086 | zotarolimus 0.012 | idasanutlin 0.034 | alisertib 0.032 | [5] 0.069 | gefitinib 0.081 | [6] 0.027 | lapatinib -0.038 | pictilisib 0.077
active: [1] -0.595

APOB (UniProt P04114)
inactive: saracatinib -0.139 | sotrastaurin -0.17 | alvocidib -0.014 | Tubastatin A -0.021 | [1] 0.012 | defactinib 0.05 | rucaparib -0.197 | [2] -0.364 | encorafenib 0.04 | [3] -0.005 | [4] 0.034 | zotarolimus -0.013 | idasanutlin -0.039 | alisertib 0 | [5] -0.384 | gefitinib -0.129 | [6] 0.164 | lapatinib -0.352 | pictilisib 0.078
active: filanesib -0.86

BRIX1 (UniProt Q8TDN6)
Sequence of UniProt Q8TDN6 (Q8TDN6 whole entry, looked up): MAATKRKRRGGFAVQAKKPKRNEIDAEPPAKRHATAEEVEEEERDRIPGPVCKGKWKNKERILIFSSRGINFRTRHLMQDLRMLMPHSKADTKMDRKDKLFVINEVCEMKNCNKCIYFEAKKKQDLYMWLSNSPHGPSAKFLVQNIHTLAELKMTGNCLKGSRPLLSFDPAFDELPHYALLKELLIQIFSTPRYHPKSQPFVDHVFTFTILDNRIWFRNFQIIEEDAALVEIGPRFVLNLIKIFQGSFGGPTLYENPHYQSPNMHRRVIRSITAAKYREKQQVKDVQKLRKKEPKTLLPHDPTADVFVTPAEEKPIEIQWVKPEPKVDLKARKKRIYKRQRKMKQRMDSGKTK
inactive: saracatinib -0.106 | sotrastaurin -0.051 | alvocidib 0.174 | Tubastatin A 0.2 | [1] -0.154 | defactinib 0.394 | rucaparib 0.253 | [2] 0.129 | encorafenib 0.123 | [3] 0.017 | [4] -0.006 | filanesib 0.574 | zotarolimus 0.132 | idasanutlin 0.397 | alisertib -0.23 | [5] -0.224 | gefitinib -0.039 | [6] -0.193 | lapatinib 0.218 | pictilisib -0.004

BCLAF1 (UniProt Q9NYF8)
inactive: saracatinib -0.033 | sotrastaurin 0.039 | alvocidib -0.271 | Tubastatin A 0.184 | [1] -0.275 | defactinib -0.382 | rucaparib 0.017 | [2] -0.057 | encorafenib 0.013 | [3] -0.028 | [4] -0.107 | filanesib 0.103 | zotarolimus 0.068 | idasanutlin 0.127 | alisertib 0.074 | [5] -0.215 | gefitinib 0.01 | [6] 0.033 | lapatinib 0.101 | pictilisib -0.109
